Test results as given in ChEMBL document CHEMBL4513146, “CO-ADD screening of Karazin Kharkiv National University (Ukraine) compounds”.
Entries with a potency or affinity are not part of this list.

What follows are compounds tested on Cryptococcus neoformans. Settings: Concentration 32 ug.mL-1; ASSAY_TEST Inhibition of Fungal Growth; detection method Resazurin; Absorption (OD600-OD570); plate type 384well; NBS; CORNING #3640.
Work on `Cc1cc2nn(CC(=O)Nc3cccc(C)c3C)c(=O)n2c(Nc2ccc(F)c(C)c2)n1` yielded an Inhibition of -7.96%.
With `COc1cccc(Oc2nccn3c(=O)n(CC(=O)NCc4cccs4)nc23)c1` the Inhibition was -9.44%.
Compound `Cc1ccc(Sc2nccn3c(=O)n(CC(=O)Nc4cc(Cl)ccc4C)nc23)c(C)c1` has an Inhibition of -16.92%.
Work on `N#CCn1nc2n(Cc3ccc(F)cc3)c(=O)c3ccccc3n2c1=O` yielded an Inhibition of -7.73%.
Work on `CCOc1ccc(NC(=O)Cn2nc3c(N4CCCC(C)C4)nccn3c2=O)cc1` (stereo not given) yielded an Inhibition of -15.46%.
Work on `Cc1ccc(-c2ccc3nnc(CCC(=O)NCc4ccc(C(F)(F)F)cc4)n3n2)cc1C` yielded an Inhibition of -1.58%.
With `Cc1ccc(C)c(NC(=O)Cn2nc3c4cc(-c5ccc(C)c(C)c5)nn4ccn3c2=O)c1` the Inhibition was -22.88%.
`CCc1nnc2c(S(=O)(=O)N(Cc3cccc(OC)c3)c3ccc(F)cc3)cccn12` showed an Inhibition of -6.42%.
With `CSc1ccc(CNC(=O)Cn2nc3c(Oc4cccc(C)c4C)nccn3c2=O)cc1` the Inhibition was -6.54%.
`Cc1cccc(-c2nc(CSc3nc4ccccc4n4c(C(C)C)nnc34)c(C)o2)c1` gave an Inhibition of -24.07%.
`CC(C)c1nnc2c(SCC(=O)Nc3ccc(F)cc3F)nc3ccccc3n12` was tested, and the Inhibition was -26.87%.
With `Cc1cccc(NC(=O)Cn2nc3c(SCc4ccccc4)nccn3c2=O)c1C` the Inhibition was -13.96%.
For `COc1ccc(NC(=O)Cn2nc3ccc(SCc4ccc(Cl)cc4)nn3c2=O)cc1`, the Inhibition was -13.57%.
With `Cc1ccc(CN(c2ccc(C(C)C)cc2)S(=O)(=O)c2cccn3c(C)nnc23)cc1` the Inhibition was -9.63%.
In the case of `CC(C)CCn1c(=O)c2ccccc2n2c(=O)n(CC#N)nc12`, the Inhibition was -29.58%.
Work on `CCOc1ccc(-n2ccn3c(SCC(=O)Nc4ccc(CC)cc4)nnc3c2=O)cc1` yielded an Inhibition of -18.11%.
For `COC(=O)c1cccc(NC(=O)Cn2nc3ccc(-c4ccccc4)nn3c2=O)c1`, the Inhibition was -15.91%.
Compound `O=C(CSc1nnc2ccc(C(=O)NCc3ccccc3)cn12)Nc1ccccc1Br` has an Inhibition of -20.85%.
In the case of `COc1ccc(NC(=O)Cn2nc3c(N4CCCC(C)C4)nccn3c2=O)cc1OC` (stereo not given), the Inhibition was -7.35%.
Work on `CC(C)NC(=O)Cn1nc2nc(Nc3ccc(F)cc3)ccn2c1=O` yielded an Inhibition of -10.27%.
`O=C(Cn1nc2ccc(SCc3ccc(Cl)cc3)nn2c1=O)NCc1ccc2c(c1)OCO2` gave an Inhibition of -15.83%.
`O=C(Cn1nc2c(SC3CCCCC3)nccn2c1=O)N1CCN(c2ccc(F)cc2)CC1` was tested, and the Inhibition was -4.89%.
`COc1ccc(C(=O)CSc2nnc3c(=O)n(-c4ccccc4)ccn23)cc1OC` was tested, and the Inhibition was -8.66%.
In the case of `CSc1ccc(CNC(=O)Cn2nc3c(Oc4ccc(C)cc4)nccn3c2=O)cc1`, the Inhibition was -4.29%.
`Cc1c(Cl)cccc1-n1ccn2c(=O)n(Cc3ccccc3Cl)nc2c1=O` was tested, and the Inhibition was -12.25%.
